Compounds with a hit are over-represented: about 1.8% of the library has one in this group of screens.
PriA SSB inh: inhibitors of Klebsiella pneumoniae PriA binding to SSB C-terminal tail, primary screen, biochemical, AlphaScreen. PriA–SSB C-terminal tail interaction (Klebsiella pneumoniae). inhibition, % at 33 µM. hit rate 0.6% among 430,000. AlphaScreen SSBct-PriA binding, biotinylated peptide. AID 1272365, 2023; in the data active = inhibition mostly above about 37%, no sharp cut-off; inactive = mostly below about 20%;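 note: plate controls were negative control peptide for no effect and reference peptide for full effect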
PfHsp40 rescue: rescue of yeast from PfHsp40 toxicity, primary screen, S. cerevisiae, ATP luminescence. S. cerevisiae expressing PfHsp40, growth rescue. growth rescue, % at 12.5 µM. hit rate 0.68% among 340,000. AID 504582, 2011; in the data active = growth rescue above about 28%, passing the limit was not always enough;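 note: yeast W303a lacking pdr1 and pdr3 grown in galactose medium; growth measured after three days at 30 °C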
PrP 5UTR inh: inhibition of PrP 5' UTR reporter expression; cell-based PrP 5' UTR mRNA reporter, plate reader; inhibition, % (concentration not given with the values); hit rate 0.35% among 340,000; in the data active = inhibition above about 52%; note: 0 = median of the neutral control wells
MazEF act: activators of E. coli MazEF toxin-antitoxin RNase, primary screen, biochemical, fluorescence, uHTS. Endoribonuclease toxin MazF (Escherichia coli (strain K12)), P0AE70. FAM/BHQ RNA-DNA oligo cleavage fluorescence, 5 h. activation, % at 20 µM. hit rate 0.32% among 350,000. AID 504720, 2011; in the data active = activation above about 50%
Target sequence (P0AE70 whole entry, looked up): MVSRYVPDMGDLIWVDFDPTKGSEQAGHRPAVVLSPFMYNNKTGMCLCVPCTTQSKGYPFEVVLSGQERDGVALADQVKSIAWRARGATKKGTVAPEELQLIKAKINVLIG
PrPC surface inh: inhibitors of human cell surface prion protein PrPC, primary screen, cell-based, TR-FRET | TR-FRET read-out | Major prion protein (Homo sapiens), P04156 | inhibition, % at 13.8 µM | AID 720596, 2013 | hit rate 0.43% among 370,000; in the data active = inhibition above about 24%; note: 0% = median of the test wells and 100% = reference compound wells
* marks the source's active call; other numbers are inactive results; x = no result shown; ! = a repeat was not active.

SMILES	PriA SSB inh	PfHsp40 rescue	PrP 5UTR inh	MazEF act	PrPC surface inh
O=S(=O)(N1CCCCC1)n1nnc2ccccc21	-20	39*	-37	-3	-2
COc1ccc(OCCn2cnc(Cl)c2Cl)cc1	27	-1	-31	7	2
COCCCn1c(=O)/c(=C\c2ccccc2OC(F)F)s/c1=C(/C#N)C(=O)NCCOC	x	0	-14	83*	-1
COc1cccc(S(=O)(=O)Nc2ccccc2OC)c1	-10	x	x	x	x
Cc1onc(-c2ccccc2Cl)c1C(=O)Nc1nnc(C2CC(=O)N(c3ccccc3)C2)o1 (centres undefined)	-10	x	x	x	x
Cc1ccc(C)c2sc(N(CCCn3ccnc3)C(=O)Cc3ccc(F)cc3)nc12	33*	x	x	x	x
O=c1c2ccccc2nc2n1CCN2Cc1ccc(Cl)cc1	-12	4	-4	-4	x
Cc1cc2c(=Cc3ccc(N(C)C)cc3)c3ccccc3n2[n+]1C	-15	180*	-22	-80	-34
COc1ccc(C=NNC(=O)c2ccccc2NS(=O)(=O)c2cccs2)cc1O	2	-1	-16	5	9
CC(C)N1CCc2c(sc(NC(=O)c3ccc4ccccc4c3)c2C(N)=O)C1	-22	0	-5	-98	-11
COc1ccccc1NC(=S)NN=C1CC(C)(C)Oc2ccc(O)cc21	25	x	x	x	x
COCCCNC(=S)NC1CC2CCC(C1)N2Cc1ccccc1 (centres undefined)	-19	35*	-7	11	-11
CCc1oc2ccccc2c1C(=O)c1cc(Br)c(O)c(Br)c1	-3	259*!	-11	-3	9
CCN(c1ccccc1)S(=O)(=O)c1cccc(C(=O)N(C)CC(=O)Nc2ccc(F)c(F)c2F)c1	-5	0	-8	9	0
O=C(COc1ccccc1F)NCC1CCN(c2nc3ccccc3o2)CC1	2	x	x	x	x
COc1cccc(-c2[nH]ncc2-c2nc(-c3ccc(C)c(C)c3)no2)c1	-13	x	x	x	x
Cc1cccn2c(=O)c3cc(C#N)c(=NC(=O)c4ccccc4)n(Cc4ccco4)c3nc12	-4	0	-5	-54	4
CCCCCCCCCCCCCC(=O)NO	2	264*	-3	-12	-4
CCOc1ccc(NC(=O)c2snnc2C)c([N+](=O)[O-])c1	52*	x	x	x	x
CN1CCN(c2ccc(C(=O)c3ccc(Br)cc3)cc2[N+](=O)[O-])CC1	43*	0	-3	-4	-14
O=C1C=C(c2ccccc2)C(=O)N1Nc1ccccc1	-19	264*	-1	5	1
CCCc1ccc(Oc2cn[nH]c2-c2ccc(O)cc2O)cc1	19	181*	-7	5	2
CCOC(=O)C1SC2(C(F)F)CC1(O)c1c(c(OC)c3occc3c1OC)O2 (centres undefined)	5	38*	-22	4	1
O=c1c(C(c2ccccc2)c2c(O)sc3ccccc3c2=O)c(O)sc2ccccc12	-6	-1	-51	-5	2
COc1ccccc1NS(=O)(=O)c1cccc(NC(=O)NCCCl)c1	-5	-1	-21	-12	-4
SMILES	PriA SSB inh	PfHsp40 rescue	PrP 5UTR inh	MazEF act	PrPC surface inh
Cc1cccc(N2CCN(S(=O)(=O)c3ccc(Cl)c4ccccc34)CC2)c1C	-7	x	x	x	x
Oc1cc2c(cc1O)[C@H]1c3ccc(O)c(O)c3OC[C@@]1(O)C2	-1	1	-22	231*	13
CC(OC(=O)CCC1CCCC1)C(=O)Nc1ccccc1[N+](=O)[O-] (centres undefined)	43*	1	-2	-2	-2
Cc1ccc(Sc2nc3c(c(=O)n(C)c(=O)n3C)n2Cc2ccc(Cl)cc2)cc1	-11	x	x	x	x
CCc1ccc(C(C)NC(=S)NCc2ccc(F)cc2)cc1 (centres undefined)	-5	227*	10	0	-3
COc1ccc(-c2cc(-c3ccccc3)nc(SCC(=O)NCc3ccco3)c2C#N)cc1	-12	x	x	x	x
COc1cc(OC)c(OC)cc1CCC(C)NCCC(c1ccccc1)c1ccccc1 (centres undefined)	42*	0	-6	32	-19
Cc1ccsc1C=NNc1nc(=O)[nH]nc1C	67*	x	x	x	x
Cc1cc(C(=O)NN=Cc2cccc([N+](=O)[O-])c2)c(C)n1-c1ccccc1	2	x	x	x	x
CCCCCc1cc(=O)oc2c(C(CCN(CC)CC)c3ccc(N(C)C)cc3)c(OC)cc(OC)c12 (centres undefined)	67*	0	2	-10	-17
CN(C)CCOc1ccc(-c2c(-c3ccsc3)sc3ccccc23)cc1	17	91*	-8	-6	-4
O=C(Oc1c(CN2CCOCC2)cc(Cl)c2cccnc12)c1ccccc1Cl	47*	-1	7	-2	0
CC1CCCC/C1=N\NS(=O)(=O)c1ccc(Br)cc1 (centres undefined)	x	0	-4	78*	7
O=C(CSc1ccc(-c2ccccn2)nn1)c1ccccc1	-12	401*	-42	2	1
c1ccc(Nc2ccc(N3CCNCC3)nn2)nc1	56*	x	x	x	x
CCN1CCN(c2cc(N3CCc4ccccc4C3)c(F)cc2[N+](=O)[O-])CC1	36	0	-12	11	-22
CCN(CC)C(=O)c1sc(NC(=O)c2ccncc2)c(C(=O)OC)c1C	65*	-1	-30	-4	9
CCOc1ccc2nc(NCC3CCCO3)sc2c1 (centres undefined)	21	x	x	x	x
COc1ccc(N(C)S(=O)(=O)c2cccc(C(=O)N3CCN(Cc4ccc5c(c4)OCO5)CC3)c2)cc1	4	0	-3	4	16
Cc1ccc(S(=O)(=O)N(CC(=O)Nc2ccc(C)c(Cl)c2)C(=O)N2CCN(C)CC2)cc1	-17	-1	-14	5	4
COc1ccc(NC(=O)c2cccs2)c([N+](=O)[O-])c1	20	0	-66	8	-35
Cc1ccc(S(=O)(=O)NC[C@@H](c2cn(C)c3ccccc23)N(C)C)s1	2	x	x	x	x
O=C(Nc1ccc(F)cc1)Nc1ccc(Nc2ccc(-n3cccn3)nn2)cc1	-6	x	x	x	x
O=C(Nc1nncs1)c1ccc(S(=O)(=O)c2ccccc2)cc1	4	173*	5	9	6
CCN(CC)S(=O)(=O)c1cccc(C(=O)NCC(c2ccccc2)N(C)C)c1 (centres undefined)	0	97*	0	-3	-10
Cc1cccc(CS(=O)(=O)c2ncc(Cl)c(C(=O)Nc3c(C)cccc3C)n2)c1	5	0	-5	16	-5
CSc1ccccc1NC(=O)c1cc(S(=O)(=O)N(C)C)ccc1N1CCCC1	13	-2	-4	3	6
O=c1c2ccccc2sn1-c1ccc(F)cc1	0	102*	-33	-9	6

Compound activity as filed in PubChem BioAssay.
